Bioassay records as filed in PubChem.
Sampled rows, rich in hits. Any-hit rate of the full collection: about 1.8%.
RAD54 inh: RAD54 (human) branch migration inhibition; Q92698; AID 602329; inhibition, % at 10.4 µM; RAD54 Holliday junction branch migration, FAM/BHQ fluorescence; 360,000 tested, 0.14% active;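 active = mean normalized replicate activity at least 40 and at least half of replicates scoring 40 or more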;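 note: 0% = median of neutral control wells and 100% = median of positive control wells; inhibitors cause a drop in the FAM fluorescence signal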
Target sequence (Q92698 whole entry, looked up): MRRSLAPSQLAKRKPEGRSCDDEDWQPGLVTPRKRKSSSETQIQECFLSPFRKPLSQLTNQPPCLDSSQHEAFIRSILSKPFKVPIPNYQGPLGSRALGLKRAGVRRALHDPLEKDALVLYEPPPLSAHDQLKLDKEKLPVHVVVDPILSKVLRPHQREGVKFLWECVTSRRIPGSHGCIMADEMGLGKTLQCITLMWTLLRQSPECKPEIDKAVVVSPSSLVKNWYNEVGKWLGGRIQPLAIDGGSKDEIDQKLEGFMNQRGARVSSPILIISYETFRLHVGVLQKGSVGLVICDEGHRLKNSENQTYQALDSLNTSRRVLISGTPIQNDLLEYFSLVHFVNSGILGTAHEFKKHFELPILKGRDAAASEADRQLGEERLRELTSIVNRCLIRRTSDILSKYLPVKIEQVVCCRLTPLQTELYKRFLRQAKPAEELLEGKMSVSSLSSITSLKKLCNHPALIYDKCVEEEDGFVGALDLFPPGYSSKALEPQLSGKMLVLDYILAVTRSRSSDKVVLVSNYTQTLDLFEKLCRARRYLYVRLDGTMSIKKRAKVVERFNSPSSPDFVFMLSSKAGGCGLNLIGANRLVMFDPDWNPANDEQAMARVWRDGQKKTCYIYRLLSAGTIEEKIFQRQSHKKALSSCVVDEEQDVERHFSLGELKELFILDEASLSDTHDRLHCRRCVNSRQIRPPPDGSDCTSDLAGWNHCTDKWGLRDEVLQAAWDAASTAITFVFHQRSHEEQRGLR
LGR2 inh: inhibitors of bursicon-induced Drosophila LGR2 receptor cAMP signaling | HEK293 LGR2, CRE-luciferase, bursicon-stimulated, 4 h | inhibition, % at 9.99 µM | 380,000 tested, 0.35% active | AID 720647;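 active = drop in luminescence signal, shown as inhibition above about 50% in the replicate tests, limit read from the data, passing the limit was not always enough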;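 note: agonist challenge used bursicon conditioned medium at about half maximal strength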
EWS-Fli block: blocks EWS/Fli oncoprotein-driven transcription | AID 651661 | A673 NR0B1-luciferase reporter, viability-normalised | 350,000 tested, 0.67% active | inhibition, % at 12.6 µM;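 active = mean inhibition of at least 50% after viability correction, with every replicate also passing that limit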;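 note: firefly luciferase signal divided by Alamar Blue viability fluorescence both relative to DMSO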
F508del corr: correctors of CFTR F508del function in bronchial epithelial cells. CFBE cells, YFP halide quenching; stimulated with forskolin plus potentiator P3; % fluorescence drop versus neutral controls. activity (quench increase), % at 7.58 µM. 350,000 tested, 0.36% active;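 active = mean added fluorescence quench of at least 8% versus neutral control, with both replicates also reaching 8%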;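 note: cells transiently co-express mutant CFTR-F508del with the halide-sensitive YFP; corrector assay measuring rescue of mutant channel to the surface after 24 h compound exposure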
GSIS activator: primary screen for activators of insulin secretion dependent on glucose, INS-1E cells, GLuc reporter luminescence. INS-1E GLuc reporter insulin secretion, 2-3 h. activation, % at 16.6 µM. 370,000 tested, 0.61% active. AID 743287;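 active = lowest replicate activation of at least 40%, so every replicate reaches that level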;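 note: 0% = median of neutral control wells and 100% = median of IBMX positive control wells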
RAD52 inh: inhibitors of human RAD52 DNA annealing; P43351; recombinant RAD52 DNA annealing, FRET fluorescence; inhibition, % at 18.7 µM; 360,000 tested, 0.46% active; AID 651710;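 active = every replicate showing at least 50% inhibition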
The depositor's hits bear a star; i = inactive; / = not tested or not shown; ! = not active in a repeat.

SMILES	RAD54 inh	LGR2 inh	EWS-Fli block	F508del corr	GSIS activator	RAD52 inh
COc1ccc(-n2ccsc2=S)cc1	-4.2	-0.2	9.1	-2.9	5.2	0.0
C=CCn1c(SCC(=O)N2CCOCC2)nc2scc(-c3ccco3)c2c1=O	-9.1	/	/	/	/	/
Cc1ccc(N=C2C(=O)Nc3ccc(C)c(Br)c32)cc1	0.6	/	/	/	/	/
N#C[C@@H]1[C@@H](c2ccc(C#Cc3ccccc3F)cc2)[C@H](CO)N1C(=O)C1CCCC1	/	-21.6	-0.3	-3.4	-2.2	-151.8
COc1ccc(C(=O)c2cc(OC)c(OC)c(OC)c2)cc1OC	/	/	34.2	13.2*	/	-5.5
CCn1c(=O)n(CC)c2cc(N3CCCC3)c(NC(=O)c3cccc(OC)c3)cc21	-9.0	-2.9	17.1	1.8	28.0	-22.4
COc1ccc(C(=O)c2ccc(OC)c(OC)c2)cc1	-4.3	2.7	/	/	55.9*	/
Nc1ccc2c(O)cc(S(=O)(=O)O)cc2c1	72.6*	24.2	-24.5	4.0	/	-120.4
COc1ccc(-c2ccc(CCC(=O)O)n2CC(C)C)cc1	-0.5	/	/	/	/	/
N#C[C@H]1[C@H](c2ccccc2C2=CCCCC2)[C@@H](CO)N1S(=O)(=O)c1ccccc1	/	67.8*	4.5	0.4	-23.3	-0.6
COc1ccc(CCNC(=O)CSc2n[nH]c(C)c2[N+](=O)[O-])cc1OC	/	-4.3	-10.5	-0.1	52.4*	-0.3
COc1cccc(CN2C[C@@H]3N[C@H](C2)C3c2ccc(-c3ccccc3OC)cc2)c1 (stereo partly drawn)	/	8.8	-10.1	0.7	81.7*!	50.8*
COC1CCCN(Cc2c(C(=O)N3CCc4ccccc4C3)nc3ccc(Cl)cn23)C1 (stereo not drawn)	4.1	-4.8	4.4	-3.9	3.4	-41.3
COc1cccc(-c2cc(C(=O)Nc3ccccc3)c3ccccc3n2)c1	3.8	2.8	0.6	/	-0.5	-45.9
CCN1CCc2c(sc(NC(=O)c3ccc(S(=O)(=O)N4CCOCC4)cc3)c2C(N)=O)C1	42.8	-6.2	-8.8	-1.8	3.0	27.1
COc1ccc(NC(=O)CN(C)C(=O)C2CC(=O)N(c3cccc4ccccc34)C2)cc1 (stereo not drawn)	-12.5	9.2	5.7	0.5	13.2	-3.0
COc1ccccc1/C=C/C(=O)c1c2c(c(C)[nH]c1=O)CCCC2	3.8	55.6*	14.9	-7.8	-3.5	-20.1
COc1ccc(Cl)cc1NC(=O)CSc1nnc(COc2ccccc2)n1N	-2.5	/	/	/	/	/
COc1ccc(C2=NN(C(=O)c3ccco3)C(c3cccs3)C2)cc1OC (stereo not drawn)	6.8	-2.9	-11.2	1.6	80.9*	-9.4
O=C(NCc1cn(-c2ccccc2)nc1-c1ccccc1)c1cccc([N+](=O)[O-])c1	-3.1	-16.1	-10.2	4.3	-19.0	-1.1
CN1c2ccc(-c3ccc(F)cc3)cc2[C@H]2[C@H](CCN2S(=O)(=O)c2cccc(F)c2)[C@@H]1CO	-4.9	13.9	43.7	13.6*	5.6	3.6
O=C(COC(=O)c1cc(S(=O)(=O)N2CCOCC2)ccc1Cl)Nc1ccccc1Cl	-0.8	-12.6	1.6	4.9	-18.9	-14.6
O=C(N/N=C\c1c(O)ccc2ccccc12)c1cncc(Br)c1	-76.9	16.2	0.4	35.4*	8.1	i
Cn1cccc1/C=C1\SC(=Nc2ccccc2)NC1=O	16.0	-63.5	40.1	14.5*	6.7	-9.9
O=c1c2ccccc2nc(SCc2nnc(-c3ccccc3)o2)n1-c1ccc(F)cc1F	-6.6	/	/	/	/	/
SMILES	RAD54 inh	LGR2 inh	EWS-Fli block	F508del corr	GSIS activator	RAD52 inh
C[C@H](CO)N1C[C@H](C)[C@@H](CN(C)C(=O)c2ccccn2)Oc2ncc(-c3ccc(F)cc3)cc2C1=O	1.6	1.0	-2.6	-1.6	17.9	-3.0
O=S(=O)(c1ccc(Cl)cc1Br)N1CCCCC1	-3.2	/	/	/	/	/
CC(C)Cn1c(SC(C)C(=O)Nc2ccc3c(c2)OCCO3)nc2ccccc2c1=O (stereo not drawn)	0.0	/	/	/	/	/
COc1ccc(C(=O)/C=C2\NCCc3cc(OC)c(OC)cc32)cc1OC	-9.8	-10.8	4.4	-1.0	26.6	-13.2
Cc1cc(N2CCCC2)c(F)cc1/C=C\[N+](=O)[O-]	/	-3.2	-5.8	28.1*	5.3	-21.2
COc1cccc(CN2C[C@@H]3N[C@H](C2)C3c2ccc(-c3ccc(C#N)cc3)cc2)c1 (stereo partly drawn)	/	5.3	-6.7	2.3	-26.8	71.1*!
COc1ccc(NC(=O)Nc2ccc3c(c2)C(=O)N([C@H](C)CO)C[C@H](C)[C@@H](CN(C)Cc2ccccc2)OCCCC[C@@H](C)O3)cc1	8.1	-9.3	-10.7	-2.2	-5.6	19.7
OC(CN1CCOCC1)Cn1c2ccccc2c2ccccc21 (stereo not drawn)	8.9	4.7	7.5	-1.2	4.1	-0.7
CCc1nc2ccc(C(=O)NCCNC(C)=O)cn2c1N(CCC(C)C)CCN(C)C	-4.3	10.6	-5.4	-0.7	8.7	-15.4
NCCN=C1NS(=O)(=O)c2ccccc21	0.7	-4.9	0.9	1.0	-5.0	-20.0
O=C(N/N=C/c1ccncc1)c1cc(-c2ccc(Br)s2)[nH]n1	-0.8	-4.3	-3.8	-1.4	43.1*	-18.1
N[C@@H](Cc1ccc(O)cc1)c1nnc([C@H](CCC(=O)O)NC(=O)C2CCNCC2)o1	2.4	3.7	-9.6	-1.0	7.3	-18.2
CCCN1C[C@H](C)[C@H](OC)CN(C)C(=O)c2ccc(NS(=O)(=O)c3cn(C)cn3)cc2OC[C@@H]1C	-19.0	-13.4	7.0	0.9	10.2	-1.5
O=C(NCc1ccccc1)C1Cc2c(-c3cccc(F)c3)ccnc2O1 (stereo not drawn)	1.6	9.9	67.2*	9.1*	-15.2	-56.8
CCCS(=O)(=O)N1CCN(CCCc2ccccc2)CC1	5.8	12.0	8.0	0.4	6.5	2.6
N#Cc1sc2nc(N3CCCCC3)c3c(c2c1N)CCCC3	0.1	-8.2	/	/	141.4*	/
COc1cccc(-c2cc(-c3cccnc3)nc(N)c2C#N)c1	-5.4	-8.7	7.1	1.8	19.7	-22.4
N#CC1=C(N)Oc2n[nH]c(-c3ccccc3)c2C1c1ccncc1 (stereo not drawn)	-13.1	/	/	/	/	/
O=C(c1ccc(S(=O)(=O)c2cccc(Cl)c2)c([N+](=O)[O-])c1)N1CCN(c2ccccn2)CC1	/	58.7*	1.6	-4.3	/	-7.6
Cc1ccc(Nc2nc(-c3sc(C)nc3C)cs2)cc1	-7.8	-38.5	-20.4	18.7*	14.4	-1.4
COc1ccccc1-c1ccc([C@@H]2[C@@H]3CN(S(=O)(=O)c4ccc(-c5ccccc5)cc4)C[C@H]2N3)cc1	/	18.2	-2.8	-1.5	33.2	87.8*
CCCC(=O)NC(c1ccc(N(C)C)cc1)c1ccc2cccnc2c1O (stereo not drawn)	0.2	21.7	36.1	9.8*	/	-15.7
C[C@H](CO)N1C[C@H](C)[C@H](CN(C)C(=O)NC2CCCC2)Oc2cc(C#Cc3ccc(F)cc3)ccc2S1(=O)=O	-3.6	6.3	27.6	9.7*	-3.8	-11.1
COc1ccc(/C=C2/SC(=O)N(NS(=O)(=O)c3ccccc3)C2=S)cc1OC	-2.9	-8.5	10.6	-1.1	48.7*	-69.0
CN1CCN(c2cc(N3CCN(C(=O)c4ccco4)CC3)c3c4c(onc24)-c2ccccc2C3=O)CC1	54.4*	/	/	/	/	/
Cc1noc(C)c1NC(=O)Nc1ccc2c(c1)C(=O)N([C@@H](C)CO)C[C@@H](C)[C@H](CN(C)Cc1ccncc1)OCCCC[C@@H](C)O2	-2.6	8.7	-2.0	-0.2	4.9	-2.2
N#C[C@H]1[C@H](c2ccc(C#Cc3ccccc3F)cc2)[C@H](CO)N1C(=O)C1CCC1	-14.4	101.8*	65.6*	0.9	8.0	2.4
